Results taken from PubChem BioAssay (EPA / NIEHS).
“And” between values parts separate entries of the source, which are not always exact repeats. Identical values can stand only once. More than one record can exist for a structure, and the calls need not agree. The source made the active and inactive calls. Rule for the calls: active = hit-call score of the fitted dose curve at least 0.9, where 1 is the maximum; inactive = score below 0.9.

Assays:
[1] = BSK_CASM3C_SRB: Viability Assessment in the BioMAP Diversity Plus: CASM3C Assay (AID 2283050); conditions: primary human coronary artery smooth muscle cells;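 note: total protein by SRB staining as cytotoxicity measure in parallel cultures; cells exposed to compound for 24 h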
[2] = read-out: Thrombomodulin, THBD (gene 7056); experiment: BSK_CASM3C_Thrombomodulin: BioMAP Diversity Plus: CASM3C Assay for Thrombomodulin Biomarker Activity (AID 2283051); conditions: primary human coronary artery smooth muscle cells; actives raise or lower the signal;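 note: thrombomodulin protein level measured by ELISA 24 h after dosing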
[3] = read-out: Tissue Factor, F3 (gene 2152); experiment: BSK_CASM3C_TissueFactor: BioMAP Diversity Plus: CASM3C Assay for Tissue Factor Biomarker Activity (AID 2283052); conditions: primary human coronary artery smooth muscle cells; actives raise or lower the signal;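 note: cell surface tissue factor protein level read by ELISA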
[4] = read-out: Urokinase-type plasminogen activator receptor (uPAR), PLAUR (gene 5329); experiment: BSK_CASM3C_uPAR: BioMAP Diversity Plus: CASM3C Assay for Urokinase-type plasminogen activator receptor (uPAR) Biomarker Activity (AID 2283054); conditions: primary human coronary artery smooth muscle cells; actives raise or lower the signal;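 note: cell-surface uPAR protein level quantified by ELISA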
[5] = read-out: Vascular cell adhesion molecule 1 (VCAM1), VCAM1 (gene 7412); experiment: BSK_CASM3C_VCAM1: BioMAP Diversity Plus: CASM3C Assay for Vascular cell adhesion molecule 1 (VCAM1) Biomarker Activity (AID 2283055); conditions: primary human coronary artery smooth muscle cells; actives raise or lower the signal;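 note: VCAM-1 protein level quantified by ELISA on the cells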
[6] = read-out: Collagen III, COL3A1 (gene 1281); experiment: BSK_hDFCGF_CollagenIII: BioMAP Diversity Plus: hDFCGF Assay for Collagen III Biomarker Activity (AID 2283056); conditions: primary human foreskin fibroblasts; actives raise or lower the signal
Method in brief: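 ELISA read-out of collagen III from human skin fibroblast cultures sampled 24 h post-dosing. Values were derived by bidirectional fitting relative to the DMSO vehicle control.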

[7] = read-out: Epidermal growth factor receptor (EGFR), EGFR (gene 1956); experiment: BSK_hDFCGF_EGFR: BioMAP Diversity Plus: hDFCGF Assay for Epidermal growth factor receptor (EGFR) Biomarker Activity (AID 2283057); conditions: primary human foreskin fibroblasts; actives raise or lower the signal
Method in brief: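 ELISA readout of EGFR on human dermal fibroblasts (primary foreskin cells), 24 h post-dosing; bidirectional curve fit vs DMSO baseline, gain or loss of signal scored.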

[8] = read-out: Interleukin-8 (IL8), CXCL8 (gene 3576); experiment: BSK_hDFCGF_IL8: BioMAP Diversity Plus: hDFCGF Assay for Interleukin-8 (IL8) Biomarker Activity (AID 2283058); conditions: primary human foreskin fibroblasts; actives raise or lower the signal
Method in brief: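 Cells used are human skin primary fibroblasts. Chemical is added, cultures run 24 h, then IL-8 is quantified by ELISA, and gain or loss versus DMSO control is fitted in both directions.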

[9] = BSK_hDFCGF_Proliferation: Cell Proliferation Assessment in the BioMAP Diversity Plus: hDFCGF Assay (AID 2283059); conditions: primary human foreskin fibroblasts;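 note: curves fitted for both rise and fall of signal versus DMSO baseline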
Method in brief: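 Primary human foreskin fibroblasts, sub-confluent; […]; 10% TCA fix, 0.1% SRB stain, A560 total protein. Gain/loss fitted bidirectionally vs DMSO control.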

[10] = read-out: Macrophage colony-stimulating factor (MCSF), CSF1 (gene 1435); experiment: BSK_hDFCGF_MCSF: BioMAP Diversity Plus: hDFCGF Assay for Macrophage colony-stimulating factor (MCSF) Biomarker Activity (AID 2283060); conditions: primary human foreskin fibroblasts; actives raise or lower the signal
Method in brief: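 Primary human foreskin fibroblasts dosed with chemical; 24 h later, M-CSF quantified by ELISA; curves fitted in both directions vs DMSO negative control.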

[11] = BSK_hDFCGF_SRB: Viability Assessment in the BioMAP Diversity Plus: hDFCGF Assay (AID 2283061); conditions: primary human foreskin fibroblasts;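 note: cells exposed to compound for 24 h before the read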
Method in brief: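 Readout is SRB absorbance at 560 nm, reflecting total protein in parallel cultures of human foreskin fibroblasts harvested 24 h after chemical dosing. Activity was fitted bidirectionally relative to DMSO.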

[12] = read-out: TIMP metallopeptidase inhibitor 1 (TIMP1), TIMP1 (gene 7076); experiment: BSK_hDFCGF_TIMP1: BioMAP Diversity Plus: hDFCGF Assay for TIMP metallopeptidase inhibitor 1 (TIMP1) Biomarker Activity (AID 2283062); conditions: primary human foreskin fibroblasts; actives raise or lower the signal
Method in brief: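 Human skin fibroblasts (primary), hDFCGF system; compound exposure 24 h; TIMP-1 by ELISA; bidirectional fit vs DMSO negative control; overt cytotoxicity by SRB in parallel wells.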

[13] = read-out: Monokine induced gamma interferon (MIG), CXCL9 (gene 4283); experiment: BSK_hDFCGF_MIG: BioMAP Diversity Plus: hDFCGF Assay for Monokine induced gamma interferon (MIG) Biomarker Activity (AID 2283063); conditions: primary human foreskin fibroblasts; actives raise or lower the signal
Method in brief: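 Chemicals were added to primary human foreskin fibroblast cultures, which were sampled 24 h later. MIG levels were then quantified by ELISA and responses fitted in both directions relative to DMSO.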

[14] = read-out: Vascular cell adhesion molecule 1 (VCAM1), VCAM1 (gene 7412); experiment: BSK_hDFCGF_VCAM1: BioMAP Diversity Plus: hDFCGF Assay for Vascular cell adhesion molecule 1 (VCAM1) Biomarker Activity (AID 2283065); conditions: primary human foreskin fibroblasts; actives raise or lower the signal;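 for AC50: VCAM-1 protein level quantified by ELISA after 24 h chemical exposure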
Method in brief: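 Human foreskin fibroblast primary cells, chemical exposure 24 h; VCAM-1 by ELISA; bidirectional fit, DMSO = negative control/baseline.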

[15] = read-out: Plasminogen activator inhibitor-1 (PAI1), SERPINE1 (gene 5054); experiment: BSK_hDFCGF_PAI1: BioMAP Diversity Plus: hDFCGF Assay for Plasminogen activator inhibitor-1 (PAI1) Biomarker Activity (AID 2283066); conditions: primary human foreskin fibroblasts; actives raise or lower the signal
Method in brief: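 ELISA readout of PAI-1 from primary human skin fibroblast cultures, 24 h after compound addition. Gain or loss of signal was fitted bidirectionally against DMSO baseline.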

[16] = read-out: Intercellular Adhesion Molecule 1 (ICAM1), ICAM1 (gene 3383); experiment: BSK_KF3CT_ICAM1: BioMAP Diversity Plus: KF3CT Assay for Intercellular Adhesion Molecule 1 (ICAM1) Biomarker Activity (AID 2283067); conditions: primary human keratinocytes with fibroblasts; actives raise or lower the signal
Method in brief: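 ICAM-1 levels are measured by ELISA 24 h after dosing a primary human co-culture of keratinocytes and foreskin fibroblasts. Activity in either direction is fitted relative to DMSO vehicle.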

[17] = read-out: Interferon-gamma inducible Protein 10 (IP10), CXCL10 (gene 3627); experiment: BSK_KF3CT_IP10: BioMAP Diversity Plus: KF3CT Assay for Interferon-gamma inducible Protein 10 (IP10) Biomarker Activity (AID 2283068); conditions: primary human keratinocytes with fibroblasts; actives raise or lower the signal
Method in brief: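 In a primary skin co-culture of keratinocytes and fibroblasts, IP-10 is quantified by ELISA at 24 h after dosing. SRB staining of parallel wells monitors overt toxicity. Curves are fitted both directions against DMSO.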

[18] = BSK_KF3CT_SRB: Viability Assessment in the BioMAP Diversity Plus: KF3CT Assay (AID 2283069); conditions: primary human keratinocytes with fibroblasts;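 note: total protein by sulforhodamine B staining as a cytotoxicity measure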
Method in brief: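 SRB read-out at 560 nm (0.1% stain, TCA-fixed cells) gauges overt cytotoxicity in a human skin keratinocyte–fibroblast co-culture 24 h post-dosing. Signal change was fitted bidirectionally relative to DMSO control.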

[19] = read-out: Matrix Metallopeptidase 1 (MMP1), MMP1 (gene 4312); experiment: BSK_hDFCGF_MMP1: BioMAP Diversity Plus: hDFCGF Assay for Matrix Metallopeptidase 1 (MMP1) Biomarker Activity (AID 2283064); conditions: primary human foreskin fibroblasts; actives raise or lower the signal
Method in brief: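 ELISA read-out of MMP1 from human foreskin fibroblasts (primary skin cells), 24 h post-dose. Gain or loss of signal was fitted bidirectionally versus DMSO negative control; cytotoxicity was checked by SRB in parallel cultures.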

Measured: AC50

FC(F)(F)C(F)(F)C(F)(F)CC1CO1 (centres undefined)
active: [13] 6.18 µM
inactive: [1] | [2] | [3] | [4] | [5] | [6] | [7] | [8] | [9] | [10] | [11] | [12] | [13] | [14] | [15] | [16] | [17] | [18]

CCN(CC)c1ccc2c(c1)Oc1cc(N(CC)CC)ccc1C21OC(=O)c2ccccc21
active: [5] 1.98 µM | [6] 10 µM | [9] 10.5 µM
inactive: all other assays above

C=CC(=O)OCCC(F)(F)C(F)(F)C(F)(F)C(F)(F)F
inactive: [1] | [2] | [3] | [4] | [6] | [7] | [8] | [9] | [11] | [12] | [15] | [16] | [18]
active: [5] 30 µM | [6] 21.9 µM | [9] 7.58 µM | [10] 21 µM and 15 µM | [11] 8.28 µM | [13] 25.3 µM and 30.9 µM | [14] 13.7 µM and 19.4 µM

Brc1nc2ccccc2s1
active: [9] 31.5 µM
not listed: [17]
inactive: all other assays above

O=C1C=CC(=O)N1c1ccc(Cc2ccc(N3C(=O)C=CC3=O)cc2)cc1
inactive: [2] | [7] | [8]
active: [1] 4.31 µM | [3] 3.35 µM | [4] 5.3 µM | [5] 2.94 µM | [6] 4.09 µM | [9] 0.162 µM | [10] 2 µM | [11] 1.91 µM | [12] 2.7 µM | [13] 3.48 µM | [19] 1.99 µM | [14] 1.5 µM | [15] 2.48 µM | [16] 3.64 µM | [18] 1.97 µM

CCN(CC)c1ccc(C=O)cc1
active: [3] 5.46 µM
not listed: [19]
inactive: all other assays above

NC(=O)C(F)(F)C(F)(F)C(F)(F)F
not listed: [17] | [19]
inactive: all other assays above

NS(=O)(=O)C(F)(F)C(F)(F)C(F)(F)C(F)(F)C(F)(F)C(F)(F)F
inactive: [1] | [2] | [3] | [4] | [5] | [6] | [7] | [8] | [10] | [11] | [12] | [13] | [19] | [14] | [15] | [16] | [17] | [18]
active: [9] 50.8 µM and 50.6 µM | [14] 26.9 µM

CN(C(=O)C(F)(F)C(F)(F)C(F)(F)F)[Si](C)(C)C
not listed: [17] | [19]
inactive: all other assays above

NC(=O)C(F)(F)C(F)(F)C(F)(F)C(F)(F)C(F)(F)C(F)(F)C(F)(F)F
inactive: all assays above

C=CC(=O)OCC(F)(F)C(F)(F)C(F)(F)C(F)(F)C(F)(F)C(F)(F)C(F)(F)C(F)F
inactive: [1] | [2] | [3] | [4] | [5] | [6] | [7] | [8] | [11] | [12] | [15] | [16] | [17] | [18]
active: [5] 11 µM | [9] 18.4 µM and 11.6 µM | [10] 28.8 µM and 30 µM | [13] 26.9 µM and 30 µM | [14] 17 µM and 17.5 µM
